Screen size: about 33,000 compounds; about 70 (0.2%) were called active. Cut-off read from the data, not from the text of the source: active = inhibition above about 30%; inactive = the rest. Only a sample is shown.
Target: Coagulation factor XII (Homo sapiens) (UniProt P00748)
Test: human FXIIa protease inhibitors, primary screen, biochemical, single well (AID 701);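 note: 0% = enzyme with vehicle only and 100% = no enzyme blank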
Conditions: purified human FXIIa, AMC substrate fluorescence, 2 h; at 10 µM; hits give high values

Sequence of Coagulation factor XII (Homo sapiens) (P00748 20-372 limits assumed): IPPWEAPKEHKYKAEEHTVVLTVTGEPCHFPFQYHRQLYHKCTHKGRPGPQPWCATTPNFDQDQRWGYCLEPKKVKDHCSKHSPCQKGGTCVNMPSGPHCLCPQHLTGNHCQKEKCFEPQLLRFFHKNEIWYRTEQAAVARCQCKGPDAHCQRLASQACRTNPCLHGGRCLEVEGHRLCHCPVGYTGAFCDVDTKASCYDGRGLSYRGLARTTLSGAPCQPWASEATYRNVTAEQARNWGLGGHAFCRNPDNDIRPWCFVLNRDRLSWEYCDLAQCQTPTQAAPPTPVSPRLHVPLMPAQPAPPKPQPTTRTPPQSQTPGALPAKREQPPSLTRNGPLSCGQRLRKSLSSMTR
Sequence of Coagulation factor XII (Homo sapiens) (P00748 373-615 limits assumed): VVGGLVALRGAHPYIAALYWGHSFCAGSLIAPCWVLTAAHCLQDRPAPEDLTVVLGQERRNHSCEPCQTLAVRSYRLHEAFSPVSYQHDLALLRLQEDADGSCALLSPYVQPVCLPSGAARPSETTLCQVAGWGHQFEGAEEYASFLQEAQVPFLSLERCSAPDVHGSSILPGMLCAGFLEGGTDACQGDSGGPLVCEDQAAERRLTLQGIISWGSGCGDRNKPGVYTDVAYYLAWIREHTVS

inhibition, inactive:
O=C(O)CCN=C1CCc2ccccc2N1 6.9%
O=C(NCc1ccccc1Cl)c1csc2c1CCCCC2 5.87%
CC1(C)N=C(c2ccccn2)C(C)(C)N1O -0.08%
O=C(NCc1ccco1)C1(c2ccc(Cl)cc2)CCCC1 1.49%
CNC(=O)c1nnc(Cc2ccc(Cl)cc2)o1 2.02%
O=C(c1ccc2c(c1)OCO2)N1CCOCC1 0.77%
CCN1C(=O)/C(=C\N2CCOCC2)SC1=S 7.15%
CC1(C)COC(c2cccn2Cc2ccccc2Cl)=N1 6.11%
O=C(CN1CCSCC1)N/N=C/c1ccc(F)cc1F 13.2%
COc1ccc(Cl)cc1C(=O)NCc1cn(C)nc1C 7.49%
COc1ccc(CNc2ccc3c(c2)CCC3)cc1OC 4.51%
O=C1/C(=C\Nc2ccccc2)CCN1c1ncccn1 11.1%
N#Cc1cccc(NC(=O)CCC2CCCC2)c1 5.6%
O=C(NC1CCCC1)C(c1ccccn1)N(C(=O)c1csnn1)C1CCCC1 (configuration not stated) -12%
Cc1cc(C(F)F)n2nc(C(=O)Nc3ccc(S(=O)(=O)NC45CC6CC(CC(C6)C4)C5)cc3)nc2n1 3.77%
CCOc1ccc(C(O)Cn2c(=N)n(CCN3CCCCC3)c3ccccc32)cc1 (configuration not stated) -17.3%
Cc1cc(C(F)(F)F)n2ncc(-c3ccccc3)c2n1 4.27%
CCC1(CC)Cc2ccccc2-c2nc3ccccc3c(=O)n21 -9.34%
Cc1ccc(NS(=O)(=O)c2c(C)[nH]c(=O)[nH]c2=O)cc1C 5.29%
CC(C)NC(=O)CSc1nnc(COc2ccccc2Cl)o1 6.2%
CCOC(=O)N1CCC(N(CCOC)C(=O)Nc2ccc(C)c(C)c2)CC1 11%
N#C/C(=C\c1ccccc1)c1n[nH]c(Cn2cncn2)n1 3.67%
CCOC(=O)c1cnc(SCc2nc(N)nc(Nc3ccc(OC)cc3)n2)nc1N 2.04%
O=C(N/N=C/C=C/c1ccccc1)C1CC1(c1ccccc1)c1ccccc1 (configuration not stated) 7.46%
CCOc1ccc(NC(=O)N(CC(C)C)CC(C)C)cc1 3.85%
CCC(C)NC(=O)C1CCCN(C(=O)NC2CCCCC2)C1 (configuration not stated) 5.82%
O=C(CC12CC3CC(CC(C3)C1)C2)Nc1ccc2c(c1)COC2=O 3.57%
COc1ccc(C)cc1N(C)C(=O)c1coc(=O)c2ccccc12 1.74%
C=CCNC(=O)C1CC=CCC1C(=O)O (configuration not stated) 5.98%
CC1CC(C)CN(CC(=O)N2c3ccccc3CCc3ccccc32)C1 (configuration not stated) -2.18%
COC(CNC(=O)Cn1ncc2ccsc2c1=O)OC 8.94%
Cc1cccc(C)c1NC(=O)CSc1nnc(-c2ccccc2)n1Cc1ccc2c(c1)OCO2 7.65%
CC1(C)CC(CC(=O)O)C(=O)O1 (configuration not stated) -10.1%
COc1ccccc1-c1nc(C#N)c(N2CCC(C(N)=O)CC2)o1 -1.38%
COc1ccc(Br)cc1CN1CCN(C(=O)c2cccc(OC)c2OC)CC1 6.66%
O=C(CCN1c2ccccc2Sc2ccccc21)Nc1ccccc1 4.62%
COc1ccc(NC(=O)C(CC(C)C)NS(=O)(=O)c2ccc3c(c2)CCN3C(C)=O)cc1OC (configuration not stated) 5.4%
CCOC(=O)c1ccc2c(c1)nc(C)n2CC 2.03%
CCCNC(=O)c1ccc(Cl)c(Cl)c1 3.09%
CCCCc1nnc(NC(=O)CS(=O)(=O)Cc2ccccc2)s1 2.19%
N#C/C(=C(\O)CCl)c1nnc2n1CCCCC2 1.09%
Cc1ccc(-n2nc3c(c2NC(=O)CCC2CCCCC2)CS(=O)C3)cc1 (configuration not stated) 2.44%
